HSP90 refold inh – HSP90 refolding inhibition in rabbit reticulocyte lysate. AID 1789. inhibition, % at 5.6 µM. actives 0.91% (n = 290,000). luciferase refolding luminescence, 3 h;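 active = inhibition above the screen-wide mean plus 3 SD, computed separately per campaign, cut at about 16% in these data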;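 also: 0% = DMSO wells and 100% = 60 µM geldanamycin wells; inhibitors lower the luminescence because luciferase stays unfolded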
TROY signal inh – TROY signaling inhibition; inhibition, % at 10 µM; Q293 LMP1-TROYcd NF-kB luciferase reporter, 4 h; actives 0.98% (n = 360,000);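 active = compounds whose plate-normalised and pattern-corrected inhibition of the luciferase reporter signal at the single screening dose is 50% or more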
TWEAK-Fn14 inh – inhibitors of TWEAK-Fn14 interaction signaling | TWEAK-stimulated Fn14 reporter cells, luciferase luminescence, 8 h | actives 2% (n = 360,000) | inhibition, % at 10 µM | AID 1159606; in the data active = inhibition above about 50%
HSF-1 act – increases HSF-1 driven luciferase reporter signal | activation, % at 9 µM | NIH3T3-HGL HSF-1 luciferase reporter, MG132, 8 h; 100% = twice DMSO control signal | AID 504408 | actives 1.7% (n = 300,000);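 active = mean replicate activation of at least 50% with a set share of replicates each reaching 50%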;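 also: 0% = median of the neutral control wells and 100% = twice that signal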
HSF1 inh – HSF1 inhibition; NIH3T3-HGL HSE-luciferase, MG132-induced, luminescence 8 h; stronger effect = lower value; actives 0.77% (n = 300,000); activity change, negative = inhibition, % at 7.5 µM (by protocol); AID 2098;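 active = more than half of replicate wells show activity change below -50%, luminescence cut by over half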;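 also: luciferase reports HSF-1 transcriptional activity via heat shock element; 0% = median of DMSO wells and -100% = zero luminescence signal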
EBV LMP1 NFkB – Epstein-Barr LMP1 NF-kappaB reporter inhibition. LMP1-induced NF-kappaB luciferase reporter cells, luminescence. AID 504558. actives 0.69% (n = 350,000). inhibition, % at 12.5 µM; in the data active = inhibition above about 41%;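 also: 0% = neutral control wells and 100% = reference inhibitor control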
HSP90 confirm – confirmation of HSP90 inhibitors. shares compounds with HSP90 refold inh. rabbit reticulocyte lysate, luciferase refolding luminescence, 3 h. inhibition, % at 5.9 µM. actives 64% (n = 2,300); in the data active = inhibition above about 18%;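 also: 0% = vehicle wells and 100% = reference inhibitor wells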
FLuc counter – counter-screen for HSP90 inhibitors: inhibitors of firefly luciferase. AID 1847. purified native firefly luciferase, luminescence. inhibition, % at 5.9 µM. shares compounds with HSP90 refold inh. actives 48% (n = 2,300);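 active = inhibition above the mean inhibition of all tested sample wells plus 3 SD, cut at about 10% in these data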;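 also: 0% = DMSO with luciferase and 100% = wells lacking luciferase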
Target sequence (P08659 whole entry, looked up): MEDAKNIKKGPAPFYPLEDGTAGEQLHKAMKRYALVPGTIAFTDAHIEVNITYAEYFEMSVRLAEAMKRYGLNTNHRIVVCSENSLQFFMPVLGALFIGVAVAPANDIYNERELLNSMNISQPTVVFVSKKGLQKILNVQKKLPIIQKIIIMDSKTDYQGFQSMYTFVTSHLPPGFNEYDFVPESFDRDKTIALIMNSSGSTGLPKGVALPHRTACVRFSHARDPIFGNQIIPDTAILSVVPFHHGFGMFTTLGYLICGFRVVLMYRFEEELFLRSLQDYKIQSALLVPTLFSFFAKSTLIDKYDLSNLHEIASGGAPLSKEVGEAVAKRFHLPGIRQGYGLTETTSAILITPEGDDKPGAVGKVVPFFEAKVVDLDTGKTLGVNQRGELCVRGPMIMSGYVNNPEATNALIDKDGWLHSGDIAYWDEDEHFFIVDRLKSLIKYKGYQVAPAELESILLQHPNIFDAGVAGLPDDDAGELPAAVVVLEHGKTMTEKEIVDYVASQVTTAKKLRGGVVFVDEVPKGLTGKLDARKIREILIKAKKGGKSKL
The depositor's hits bear a star; u = inconclusive; x = not tested or not shown. Most compounds without a hit are left out; they make up all but 4.7% or so of the library.

SMILES	HSP90 refold inh	TROY signal inh	TWEAK-Fn14 inh	HSF-1 act	HSF1 inh	EBV LMP1 NFkB	HSP90 confirm	FLuc counter
COc1ccc(/C=C/C(=O)OC2CCCCC2CN(C)C)cc1 (stereo not given)	20.8*	7.2	6.0	-19.4	-19.4	-2.8	1.1	-3.7
O=C(Nc1nccs1)c1csc([C@H]2C[C@H](O)[C@@H](CO)O2)n1	x	-41.7	15.8	x	x	x	x	x
COC(=O)c1ccc(NC(=O)CSc2nnc(C)n2-c2ccccc2)cc1	-2.0	-4.1	0.5	6.3	3.0	-10.1	x	x
CCc1ccc(S(=O)(=O)/N=C2/C=C(Sc3ncn[nH]3)C(=O)c3ccccc32)cc1	87.5*	60.3*	96.5*	x	x	23.9	32.6*	34.0*
Cc1cc(C)c(S(=O)(=O)/N=C2\C=C(Nc3ccc(C(=O)O)cc3)C(=O)c3ccccc32)c(C)c1	45.9*	62.4*	96.5*	-87.9	-87.4*	8.9	78.8*	-9.4
CCCCCCc1nc2nc(Cl)c(Cl)nc2[nH]1	x	-13.5	13.7	x	x	-2.1	x	x
CC1CCN(c2nc3ccc(C(=O)O)cc3s2)CC1	96.7*	34.4	96.5*	-84.8	-83.1*	62.9*	100.3*	92.5*
O=C(CSc1nnc2scc(-c3ccccc3)n12)Nc1nsc(-c2ccccc2)n1	0.4	34.6	22.5	2.0	11.4	12.5	x	x
CC(C)(C)OC(=O)N(CCc1ccccc1)Cc1ccc(OCc2cccc(NC(=O)C3CCCC3)c2)cc1	x	-8.2	4.4	x	x	-6.3	x	x
O=C(/C=C\Nc1ccccn1)c1ccc(Cl)cc1	38.8*	50.0	87.5*	x	x	20.7	80.3*	73.3*
Cc1ccc(-c2nc3n(n2)Cc2ccccc2-3)cc1	21.5*	58.0*	94.0*	16.1	3.6	14.9	66.9*	61.1*
OCCN1CCN(C(c2cccs2)c2ccc3cccnc3c2O)CC1 (stereo not given)	15.2	x	x	x	x	x	x	x
O=C1NC(=S)N/C1=C/C=C/c1ccccc1	-5.5	-27.2	-3.5	28.8	3.3	-4.0	x	x
O=C(Cc1coc2ccc3ccccc3c12)NCc1ccccc1	4.8	11.5	-8.2	-8.1	-3.5	-5.1	x	x
COc1ccc2c(c1)Cc1sc(NC(=O)c3ccccc3)nc1-2	17.7*	-38.9	-19.7	25.6	21.9	-18.0	-3.2	-27.6
CC1(C(=O)Nc2ccc(Cl)cc2)Cc2c(-c3cccc(C(F)(F)F)c3)ccnc2O1 (stereo not given)	x	3.1	-2.1	x	x	x	x	x
COC(=O)c1ccc2nc(-c3ccc(OC)c(OC)c3)c(Cc3cccc(F)c3)n2c1	x	-12.8	-18.1	x	x	x	x	x
CCn1c(=O)c2cc(C(=O)N(C)c3ccc(OC)cc3OC)sc2c2ccccc21	23.4*	22.0	-4.5	3.2	6.0	4.3	8.4	-1.8
CN(C)C(=O)c1ccc(SC(=S)NCc2ccccc2)cc1	x	20.4	14.7	x	x	x	x	x
CN(C)c1ccc(/C=C/c2nc3ccccc3s2)cc1	76.4*	65.2*	105.4*	-82.1	-79.5*	25.1	92.1*	90.1*
CCCCN1C(=O)C(CC(=O)NCCCCc2ccccc2)CC(C(=O)N2CCCCCC2)=C1C (stereo not given)	x	-1.7	-9.3	x	x	x	x	x
O=C(CCNC(=O)C1CCN(S(=O)(=O)c2ccccc2)CC1)NCc1ccccn1	-2.2	1.7	-3.0	0.3	-3.0	-2.7	x	x
Cc1cc(C)c2c(N)c(C(=O)Nc3nccs3)sc2n1	29.6*	-11.1	65.9*	32.8	10.8	2.8	62.0*	50.6*
Cn1cccc1/C=C1\CCc2ccccc2C1=O	39.2*	23.7	75.8*	-7.6	-16.9	16.3	64.4*	66.9*
COc1ccc(OC)c(Nc2nc(-c3sc(NC(=O)c4ccccc4)nc3C)cs2)c1	27.2*	x	x	14.8	13.1	x	19.1*	-4.9
SMILES	HSP90 refold inh	TROY signal inh	TWEAK-Fn14 inh	HSF-1 act	HSF1 inh	EBV LMP1 NFkB	HSP90 confirm	FLuc counter
CCc1nn2cc(-c3ccccc3)nc2s1	64.9*	84.1*	93.3*	-12.7	-18.0	66.0*	81.2*	73.5*
Cc1cc(C(=O)CSc2nc3ccccc3[nH]2)c(C)n1CC1CCCO1 (stereo not given)	48.6*	41.8	19.5	-61.1	-53.9*	34.1	66.5*	67.0*
Cc1nc(NC(=O)c2ccccc2)sc1-c1csc(Nc2ccc(Cl)cc2Cl)n1	44.8*	x	x	3.2	-11.6	x	34.9*	-12.8
COc1ccc(-n2c(C)cc(-c3csc(NC(=O)c4ccc(S(=O)(=O)N(C)C)cc4)n3)c2C)cc1	20.4*	12.0	-10.8	-66.2	-53.5*	14.1	38.7*	-6.4
O=C(NC1=NCCS1)c1ccc(OCC2CCCO2)cc1 (stereo not given)	8.7	-16.1	39.4	37.3	-1.2	6.5	x	x
O=C(COc1ccccc1)Nc1ccc2c(c1)Cc1cc(NC(=O)COc3ccccc3)ccc1-2	-3.5	-13.5	-20.8	-4.5	-6.7	-5.1	x	x
O=C(O)CC1SC(N/N=C/c2ccc(Br)cc2)NC1=O (stereo not given)	17.2*	-10.6	7.0	1.0	-4.0	-19.4	24.1*	-9.6
Cc1ccccc1OCC(=O)Nc1cccc(C(=O)O)c1	96.9*	17.5	59.0*	x	x	77.4*	91.5*	86.2*
COc1cc([N+](=O)[O-])ccc1NC(=S)NNC(=O)c1ccc2c(c1)OCO2	1.0	23.0	-25.9	-14.4	-3.3	5.8	x	x
O=C(Nc1cccc(C(=O)O)c1)Nc1ccccc1Cl	76.6*	-51.5	-12.9	-37.9	-37.5	u	73.6*	71.3*
C[C@@]12C(C[C@H](O)[C@@]34C[C@@H](CCC13)[C@@H](CO)C4=O)[C@](C)(C(=O)O)CC[C@@H]2O (stereo not given in full)	x	16.0	16.3	x	x	x	x	x
CCc1ccc(C2=NN(C(=O)OC)C(O)(C(F)(F)F)C2)cc1 (stereo not given)	39.6*	22.8	29.6	24.0	3.5	14.0	64.5*	48.8*
O=C(N/N=C/c1ccc([N+](=O)[O-])cc1)c1cc(-c2ccc3c(c2)OCO3)n[nH]1	-2.8	8.0	-15.4	8.5	-1.4	-1.4	x	x
Cc1cccc2cc(C#N)c(NCCNC(=O)c3ccccc3)nc12	x	-4.8	-16.8	x	x	8.6	x	x
Cc1ccc(C(=O)Nc2cc3ccccc3oc2=O)cc1	49.7*	87.6*	101.6*	-74.9	-72.0*	79.3*	97.8*	92.1*
O=C(NCc1ccccc1)C(=O)Nc1cccc(C(=O)O)c1	41.9*	-26.5	8.7	-46.0	-43.0	67.4*	71.3*	73.3*
Nc1ccccc1C#Cc1ccc([N+](=O)[O-])cc1	x	-73.3	-22.9	33.5	23.9	-58.3	x	x
CNC[C@@H]1OCc2ccccc2-c2c(n(C)c3ccccc23)C(=O)N([C@H](C)CO)C[C@H]1C	x	15.2	13.0	x	x	-1.9	x	x
Nc1cccc(-c2nc3ccc(N)cc3s2)c1	19.6*	13.0	77.6*	1.9	-5.0	12.0	66.1*	52.6*
CC(C)n1cc(/C=N/Nc2ccc(C(=O)O)cc2)c2ccccc21	62.6*	61.7*	81.2*	-84.2	-81.9*	4.5	70.6*	61.7*
O=C(O)c1ccc(NC2=C/C(=N/S(=O)(=O)c3ccccc3)c3ccccc3C2=O)cc1	86.2*	50.4*	96.7*	x	x	-11.7	92.5*	6.0
CC(=O)O[C@H]1CC[C@@]2(C)C(CCC3C2CC[C@]2(C)OC(=O)CCC32)C1 (stereo not given in full)	3.3	-1.9	-3.2	-3.3	-1.2	5.1	x	x

Screening results (PubChem)
